The values below come from PMC4242493, “Sequence specificity incompletely defines the genome-wide occupancy of Myc”.

Over roughly 33,000 sequences, “normalized occupancy” has its median near 0.075; the highest 2% begin near 0.095. The sample as a whole holds a higher share of the highest values than the screen did.

MaxL homodimer, sequence (P61244 whole entry): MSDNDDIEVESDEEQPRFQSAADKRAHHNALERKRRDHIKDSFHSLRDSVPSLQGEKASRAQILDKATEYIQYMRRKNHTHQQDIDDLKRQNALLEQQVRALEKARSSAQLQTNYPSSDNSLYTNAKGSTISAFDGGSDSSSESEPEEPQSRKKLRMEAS

For the assay, the target named is MaxL homodimer (Homo sapiens, UniProt P61244 1-160). Put plainly: universal protein-binding microarray (PBM); PBS-based mixture, 10 nM His-tagged protein dimer, 2% milk, 200 ng/uL BSA, 50 ng/uL salmon testes DNA, 0.02% TX-100; detection with Alexa 488 anti-His antibody;; high values mean tight binding. Conditions: protein: recombinant; tags: C-terminal His-tag (pET21a); chain copies: 2; dsDNA, one strand shown. In outline:
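Agilent 4 x 44 K arrays carrying the 'all 10-mer' universal design were incubated with His-tagged protein dimer at 10 nM. Protein that bound was tagged using fluorophore-conjugated anti-His antibody at 10 ng/μL, and a GenePix 4400A scanned the arrays to give an intensity for every 8-mer. Each binding occupancy value expresses an intensity relative to the top-ranked intensity.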
With AGTGCGCA, the binding signal was determined as 0.076 normalized occupancy.
In the case of AATGCTTC, the binding signal stood at 0.0816 normalized occupancy.
For CGCCGAAA, the binding signal stood at 0.0723 normalized occupancy.
For the sequence ATCGCCAG, the binding signal was found to be 0.0753 normalized occupancy.
Turning to ATCGTGGC, the binding signal was determined as 0.086 normalized occupancy.
On to CTTGTGCC, for which the binding signal was 0.0778 normalized occupancy.
TACAGACA: the binding signal was determined as 0.0803 normalized occupancy.
For ACCACGAA, the binding signal was 0.0771 normalized occupancy.
Turning to ACGTGGCG, the binding signal amounted to 0.107 normalized occupancy.
With AGTTTGAA the figure was 0.0729 normalized occupancy.
On to TCATGGCA, for which the binding signal was determined as 0.0816 normalized occupancy.
For the sequence GCCAACCC, the binding signal is 0.08 normalized occupancy.
As to ACGCATTC, the binding signal was found to be 0.0764 normalized occupancy.
Take AGATGTGG: the binding signal turned out to be 0.0868 normalized occupancy.
For the sequence ACGCACGT, the binding signal came to 0.0986 normalized occupancy.
As for AAGTGTCT, the binding signal came to 0.073 normalized occupancy.
For the sequence GGTGCACA, the binding signal came to 0.078 normalized occupancy.
As to AACGAGGG, the binding signal was 0.0775 normalized occupancy.
With AGCATATA the figure was 0.0807 normalized occupancy; with ACGTGCTC, 0.108 normalized occupancy; with ACATGCAT, 0.105 normalized occupancy.
With ACCATGCG the figure was 0.136 normalized occupancy; with AACGTGCA, 0.109 normalized occupancy.
Turning to CACGTTTC, the binding signal came out at 0.105 normalized occupancy.
On to AGCCACGA, for which the binding signal came out at 0.0883 normalized occupancy.
In the case of CTAATGTA, the binding signal is 0.078 normalized occupancy.
In the case of ATGGCATC, the binding signal was found to be 0.0919 normalized occupancy.
Turning to CCGAGAGA, the binding signal was determined as 0.0728 normalized occupancy.
For the sequence AATATGGC, the binding signal amounted to 0.0866 normalized occupancy.
With GATGGACA the figure was 0.0742 normalized occupancy; with CACGTACC, 0.0843 normalized occupancy.
With ATGGCATG, the binding signal was 0.0968 normalized occupancy.
For AGACGTCC, the binding signal turned out to be 0.0732 normalized occupancy.
With AAGCATTC the figure was 0.0773 normalized occupancy.
With ATCGTGGG the figure was 0.0895 normalized occupancy; with CAACGTGA, 0.118 normalized occupancy.
On to AAGTGCAC, for which the binding signal was determined as 0.0774 normalized occupancy.
Regarding CTTACAAC, the binding signal amounted to 0.0757 normalized occupancy.
As for AGATGCGC, the binding signal stood at 0.077 normalized occupancy.
CCATGCAG: the binding signal amounted to 0.0965 normalized occupancy.
As for ACATGCCA, the binding signal came out at 0.0967 normalized occupancy.
Regarding ACGAGGTC, the binding signal came to 0.0849 normalized occupancy.
With GCCATCAC the figure was 0.0781 normalized occupancy; with ACCACACA, 0.085 normalized occupancy; with ACTTAAAT, 0.0746 normalized occupancy.
GACGCTGC: the binding signal is 0.0724 normalized occupancy.
For ATTTATGC, the binding signal is 0.0838 normalized occupancy.
With CGCGTTGC the figure was 0.0781 normalized occupancy; with CGTGCGTA, 0.0916 normalized occupancy.
With ACACACGG the figure was 0.083 normalized occupancy; with AACGCTTC, 0.0768 normalized occupancy; with AAATAGCA, 0.0843 normalized occupancy.
For ATGTTCAG, the binding signal is 0.0809 normalized occupancy.
With AGGCATTC the figure was 0.0762 normalized occupancy.
For the sequence GATTGCAC, the binding signal is 0.0761 normalized occupancy.
With CCATGCAA the figure was 0.0895 normalized occupancy.
For ACGCACAT, the binding signal turned out to be 0.0968 normalized occupancy.
ATGAAGCA: the binding signal was found to be 0.082 normalized occupancy.
With CACGAGTC the figure was 0.0906 normalized occupancy.
As for AACGATGA, the binding signal worked out at 0.0771 normalized occupancy.
As to ATTATTCG, the binding signal came to 0.0765 normalized occupancy.
For ACATGGAC, the binding signal was 0.0847 normalized occupancy.
Turning to AATAGAGC, the binding signal came out at 0.0803 normalized occupancy.
GCATGCAC: the binding signal turned out to be 0.11 normalized occupancy.
For the sequence AAGTATAG, the binding signal was 0.0813 normalized occupancy.
On to GGTCTGTA, for which the binding signal worked out at 0.0752 normalized occupancy.
With GCACATGC the figure was 0.159 normalized occupancy; with GAGCACAA, 0.0775 normalized occupancy; with GGCTTCCA, 0.0728 normalized occupancy.
As for AGCCAACA, the binding signal came to 0.0808 normalized occupancy.
For the sequence GAAAATCA, the binding signal came to 0.0778 normalized occupancy.
Consider GCGTGAGA, for which the binding signal amounted to 0.0965 normalized occupancy.
As for AGACACAT, the binding signal stood at 0.0849 normalized occupancy.
Consider CATGAGGC, for which the binding signal was found to be 0.109 normalized occupancy.
As to ATCACATA, the binding signal came out at 0.0859 normalized occupancy.
Consider AATGTGAG, for which the binding signal is 0.0853 normalized occupancy.
Regarding GGTCTTGA, the binding signal is 0.0779 normalized occupancy.
For CAAGCATG, the binding signal came out at 0.105 normalized occupancy.
With ACATGAGA, the binding signal is 0.0971 normalized occupancy.
TACGAGGA: the binding signal was 0.0793 normalized occupancy.
Turning to AGGTGGGC, the binding signal was 0.0818 normalized occupancy.
AAAGCACG: the binding signal was determined as 0.0922 normalized occupancy.
AACGTGCG: the binding signal is 0.108 normalized occupancy.
Consider GATTTTTA, for which the binding signal is 0.0759 normalized occupancy.
For GACCTTGA, the binding signal was 0.0732 normalized occupancy.
On to ACCACGCT, for which the binding signal turned out to be 0.123 normalized occupancy.
With ACATGAAT the figure was 0.0965 normalized occupancy; with GCCTCTCC, 0.076 normalized occupancy; with GAGGAAGA, 0.075 normalized occupancy.
Turning to AACATATA, the binding signal worked out at 0.0841 normalized occupancy.
In the case of CAACGAGA, the binding signal is 0.0767 normalized occupancy.
As to CATGCAAG, the binding signal stood at 0.0837 normalized occupancy.
In the case of TCGTAAAA, the binding signal amounted to 0.0794 normalized occupancy.
Regarding AGCATGGG, the binding signal is 0.106 normalized occupancy.
As to CAGAACTA, the binding signal was 0.0728 normalized occupancy.
As to GGTAACTA, the binding signal was determined as 0.077 normalized occupancy.
With ACCACGCC, the binding signal was determined as 0.102 normalized occupancy.
In the case of CGCTAATC, the binding signal was 0.0771 normalized occupancy.
CACGCTAA: the binding signal is 0.0891 normalized occupancy.
As for AATGGGGA, the binding signal came out at 0.0809 normalized occupancy.
With ATACACGA, the binding signal came to 0.0889 normalized occupancy.
AATAACCC: the binding signal was determined as 0.0806 normalized occupancy.
GGTGATCA: the binding signal came out at 0.0835 normalized occupancy.
Consider ACGGGACA, for which the binding signal worked out at 0.0774 normalized occupancy.
With ACCGCTAC, the binding signal is 0.0748 normalized occupancy.
In the case of AGAATGTC, the binding signal was 0.0744 normalized occupancy.
Take CAAATCTA: the binding signal worked out at 0.0804 normalized occupancy.
Consider GATCATGA, for which the binding signal was found to be 0.0863 normalized occupancy.
For TACGCATA, the binding signal stood at 0.0842 normalized occupancy.
ACCATGGA: the binding signal stood at 0.0861 normalized occupancy.
For the sequence AACGCGTG, the binding signal came out at 0.123 normalized occupancy.
Regarding CATGACCG, the binding signal is 0.0795 normalized occupancy.
With CCGTGCCC, the binding signal came to 0.0733 normalized occupancy.
Take TCGTGACA: the binding signal is 0.0851 normalized occupancy.
For the sequence GATGCCGA, the binding signal is 0.0738 normalized occupancy.
On to CACGCGTA, for which the binding signal was found to be 0.121 normalized occupancy.
Consider TAGTTAAA, for which the binding signal was found to be 0.0739 normalized occupancy.
For ACGCCTGG, the binding signal stood at 0.0735 normalized occupancy.
With CCGTGTTC, the binding signal came out at 0.0725 normalized occupancy.
GATGACTA: the binding signal was 0.0757 normalized occupancy.
With CGTGCTAA the figure was 0.0881 normalized occupancy; with ACCGCATG, 0.146 normalized occupancy; with CAGATAAA, 0.078 normalized occupancy.
With AATGTTAC the figure was 0.0779 normalized occupancy; with CGAGCAGA, 0.0731 normalized occupancy.
In the case of ATGTGACG, the binding signal came out at 0.0922 normalized occupancy.
Turning to AAACCACA, the binding signal was determined as 0.0814 normalized occupancy.
CACATCTG: the binding signal was 0.0871 normalized occupancy.
As to AAAACGAT, the binding signal worked out at 0.0742 normalized occupancy.
With ACCGTGCG, the binding signal amounted to 0.0828 normalized occupancy.
In the case of CTATGCAG, the binding signal turned out to be 0.0757 normalized occupancy.
As for GGCGTGAA, the binding signal was 0.0776 normalized occupancy.
Consider GAACGTGA, for which the binding signal worked out at 0.0801 normalized occupancy.
As for GTAGTCTA, the binding signal came to 0.0723 normalized occupancy.
CCATTCAA: the binding signal is 0.0785 normalized occupancy.
With CATCCACA the figure was 0.0859 normalized occupancy.
As for AAACATGG, the binding signal was determined as 0.0874 normalized occupancy.
As to AAATGTGT, the binding signal stood at 0.0811 normalized occupancy.
Regarding ACGTTGAA, the binding signal worked out at 0.083 normalized occupancy.
Turning to CCGTGACG, the binding signal is 0.0782 normalized occupancy.
With CGCCATCC the figure was 0.077 normalized occupancy.
For ATCATGAT, the binding signal is 0.0928 normalized occupancy.
On to CATGCCCA, for which the binding signal worked out at 0.0953 normalized occupancy.
Take AATGCCTA: the binding signal worked out at 0.0747 normalized occupancy.
As to ACCACACG, the binding signal came to 0.0972 normalized occupancy.
With AATGCCGC the figure was 0.0765 normalized occupancy; with ATGTGATG, 0.0968 normalized occupancy; with ATATGCCA, 0.0822 normalized occupancy.
With TCACGCAA the figure was 0.0764 normalized occupancy.
With ACCCACGG the figure was 0.0796 normalized occupancy.
As to GAGATCCC, the binding signal was found to be 0.0743 normalized occupancy.
As to AATCATGT, the binding signal is 0.0985 normalized occupancy.
TCAGGCAA: the binding signal was found to be 0.0718 normalized occupancy.
On to GCCATGCC, for which the binding signal was 0.0963 normalized occupancy.
With CAGAGACA the figure was 0.0742 normalized occupancy.
In the case of ACATGCAA, the binding signal amounted to 0.0826 normalized occupancy.
On to GTGAATAA, for which the binding signal worked out at 0.0848 normalized occupancy.
For AATATGGG, the binding signal came to 0.0882 normalized occupancy.
As to ACGCATTG, the binding signal was found to be 0.0891 normalized occupancy.
As for CACGCACC, the binding signal turned out to be 0.0913 normalized occupancy.
In the case of AACGCCTG, the binding signal is 0.0733 normalized occupancy.
With ACATGGGA, the binding signal was found to be 0.0901 normalized occupancy.
As to AACCACAC, the binding signal stood at 0.0854 normalized occupancy.
Consider ACGTTCGA, for which the binding signal turned out to be 0.0752 normalized occupancy.
As to ATGCCAAA, the binding signal was 0.0777 normalized occupancy.
As for CACCCATG, the binding signal was determined as 0.1 normalized occupancy.
CATGCACA: the binding signal was 0.0961 normalized occupancy.
For the sequence GCACGCGC, the binding signal came out at 0.15 normalized occupancy.
In the case of GCCTACCC, the binding signal stood at 0.0797 normalized occupancy.
As for CAACGCGA, the binding signal came to 0.0767 normalized occupancy.
With AGGTCTCA, the binding signal turned out to be 0.074 normalized occupancy.
Consider CTCCACCA, for which the binding signal was found to be 0.075 normalized occupancy.
